# From PubChem BioAssay
# In the library only some 2.1% were active in any assay of this set; here they are far more common.
# PTAP TSG101 blk: qHTS Assay for Iinhibitors of HIV-1 Budding by Blocking the Interaction of PTAP/TSG101. Tumor susceptibility gene 101 protein (Homo sapiens), Q99816. Fluorescence polarization, FITC-PTAP peptide / Tsg101 binding. Potency, µM (titrated, usually from 115 µM), for the others: at the top dose activity change, negative = inhibition, actives largely listed as inhibitors. 340,000 tested, under 10 active. AID 493005, 2010; active = well fitted inhibition curve with a large enough effect in the main read-out, with a control signal flat, not every such curve was filed as active; inconclusive = small, poorly fitted or top-dose-only effect, or effect the other way, or a change in a side signal; inactive = no such curve, though single readings can be large or run the other way; also: % of control where 0% means no effect
# Target sequence (Q99816 whole entry, looked up): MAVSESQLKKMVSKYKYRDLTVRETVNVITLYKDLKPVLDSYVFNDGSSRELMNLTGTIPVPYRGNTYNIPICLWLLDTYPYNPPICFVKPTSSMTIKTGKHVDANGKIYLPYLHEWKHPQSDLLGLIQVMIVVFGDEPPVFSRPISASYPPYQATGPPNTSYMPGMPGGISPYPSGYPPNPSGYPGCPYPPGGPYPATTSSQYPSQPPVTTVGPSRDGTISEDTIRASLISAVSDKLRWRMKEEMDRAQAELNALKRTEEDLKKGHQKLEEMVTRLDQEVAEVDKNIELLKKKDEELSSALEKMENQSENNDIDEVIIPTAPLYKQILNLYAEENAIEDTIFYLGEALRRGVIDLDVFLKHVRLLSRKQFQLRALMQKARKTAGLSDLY
#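 Steps: Tsg101 binding domain dispensed (10 uM final), compounds pinned in DMSO, FITC-labeled PTAP-motif peptide added (50 nM final); after 20 min binding at room temperature, polarization measured.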
# aSyn rescue: qHTS of alpha-syn Inhibitors; Yeast expressing alpha-synuclein, growth rescue, BacTiter-Glo, 24 h; hit rate 0.14% among 370,000; AID 652106, 2013; Potency, µM (titrated, usually from 46.1 µM), for the others: at the highest dose growth rescue (activation), actives largely listed as activators; also: % of control where 0% means no effect; nearly all actives have a fitted effect of over 65% in size
#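 Rescue of yeast growth: cells expressing toxic alpha-synuclein, induced in galactose at OD600 0.02, incubated with compound 24 h at 30 C. ATP luminescence quantified growth; inhibitors of toxicity appear as activators.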
# FUS suppressor: qHTS for Suppressors of FUS Proteinopathy: Primary screen using FUS-linked yeast assay | S. cerevisiae FUS-expressing, growth rescue, OD600, 24 h | Potency, µM (top dose mostly 76.6 µM), hits mostly activators | hit rate 0.24% among 390,000 | AID 1347120, 2019;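 also: plate controls were DMSO vehicle for no effect and reference control for full effect; nearly all actives have a fitted effect of over 55% in size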
#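 Cultures pregrown in 2.5% raffinose medium are shifted to minimal medium containing 2% galactose to express toxic FUS. Compounds are tested at several concentrations. After 24hr at 30C, growth is quantified at 600 nm absorbance.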
# TDP43 rescue: qHTS of TDP-43 Inhibitors; TDP-43 expressing yeast growth rescue, BacTiter-Glo, 24 h; Potency, µM (doses to about 46.1 µM), for inactives: top-dose growth rescue (activation), usual class: activators; hit rate 1.8% among 410,000; AID 652104, 2013; also: % of control where 0% means no effect; nearly all actives have a fitted effect of over 50% in size
#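 Readout is BacTiter-Glo luminescence of cell growth, so inhibitors register as activators. TDP-43-expressing yeast at OD600=0.02 in galactose medium, after raffinose pregrowth to mid-log, were incubated with compound for 24 hr at 30 deg C.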
# Abeta rescue: qHTS for compounds that reverse cellular toxicity of Amyloid beta (A-beta) peptide in yeast: Primary Screen; yeast expressing A-beta42, growth rescue, OD600, 48 h; response scale: 0% DMSO, 100% iron-clioquinol control; Potency, µM (top dose mostly 46.1 µM), hits mostly activators; hit rate 0.063% among 410,000; AID 1347071, 2019; also: nearly all actives have a fitted effect of over 55% in size
#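 Yeast A-beta toxicity model in growth medium with pinned compounds, 48 h at 30 C; growth read as absorbance at 600 nm. Normalized to FeCl3/clioquinol equimolar mix (positive) and DMSO (negative).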
# The depositor's hits bear a star; i = inactive; ? = inconclusive; . = no result given; [ ] = another dose, or the depositor's remark. Unless noted, calls follow the shape of the dose curve; as a rule, active = well fitted curve in the direction sought with a large enough effect; inconclusive = small, poorly fitted or top-dose-only effect, or another doubt; inactive = no such curve, though single readings can be large; an effect the other way counts as inactive or inconclusive. Potency is read from the fitted curve at half-maximal effect.
SMILES,PTAP TSG101 blk,aSyn rescue,FUS suppressor,TDP43 rescue,Abeta rescue
CCOCCc1nnc(NC(=O)C(=O)c2cc(C)n(-c3cccc(C)c3)c2C)s1,.,.,?,35µM*,i
O=S(=O)(NCCSCc1ccc(Cl)cc1Cl)c1ccc2c(c1)OCCO2,-4%,22%,i,?,i
CCCCNC(=O)CSc1c2c(nc3ccc(Cl)cc13)CCCC2,.,.,i,?,i
O=C(COc1ccc2ccccc2c1Br)N1CCOCC1,-6%,13%,i,17%,i
CCC(=O)N1N=C(c2ccc(C)o2)CC1c1ccc(OC)cc1 (centres undefined),2%,4%,i,22%,i
COc1ccc2c(c1)OC[C@H]1[C@H]2N2C(=O)CN(CCc3c[nH]c4ccccc34)C(=O)[C@@]2(C)[C@H]1c1ccccc1,2%,-1%,22µM*,-7%,i
Cc1ccnc(Nc2nc(-c3c(C)nc4sccn34)cs2)c1,-2%,.,i,7.1µM*,i
N/C(=N\OC(=O)c1ccc(Cl)cc1Cl)c1cccnc1,-1%,4%,i,13µM*,i
Cc1ccc(NC(=O)C(C)OC(=O)c2ccc(NC(=O)CC#N)cc2)cc1S(=O)(=O)N1CCOCC1 (centres undefined),-1%,-3%,14µM*,-3%,i
COc1cc(C(=O)Sc2ccc(C)cc2)cc(OC)c1OC,1%,-21%,.,28µM*,i
Cc1ccc(Nc2nc(N3CCOCC3)nc(N3CCOCC3)n2)cc1C,5%,8%,i,13µM*,?
COC(=O)[C@]12C[C@H](CC(=O)N3CCCCC3)C(=O)N(Cc3ccc(Cl)cc3Cl)C1=C[C@H](C(C)C)O[C@@H]2C1CC1,.,.,i,.,.
Cc1ccc(NC(=O)c2c(C)oc3ccc(O)c(CN4CCCCCC4)c23)c(C)c1,.,.,i,3%,i
CCCCCn1c(=O)c(C(=O)OCC)c(O)c2ccccc21,0%,13%,i,-7%,i
Cc1cc(Nc2ccccc2C)n2nc(Cc3ccc(Cl)cc3)nc2n1,.,.,i,18µM*,i
CN(C)c1cccc(/C=C2\CC3(OC(=O)c4ccco4)CCCN2C3)c1 (centres undefined),.,.,i,.,.
CC(/C=N/n1c(COc2ccccc2)n[nH]c1=S)=C\c1ccccc1,-1%,.,i,11µM*,i
CNc1ccc(/C=C2\C=Cc3ccccc32)cc1Cl,.,-16%,.,.,.
CCN(C(=O)/C=C/c1ccc(OC)cc1)C1CCS(=O)(=O)C1 (centres undefined),-6%,-2%,i,0%,i
Cc1ccc2nc(NC(=O)CSc3nccn3Cc3ccc(Cl)cc3)sc2c1,.,.,i,11µM*,i
O=C(O)c1cc(N/N=C/c2ccc(-c3ccccc3)cc2)ccc1Cl,-4%,-53%,i,35µM*,i
S=C(NCCc1cccc(Cl)c1)NC1CCCCC1,2%,2%,i,4%,7.1µM*
Cc1ccc2oc(C(=O)Nc3ccc(S(=O)(=O)Nc4nc(C)cc(C)n4)cc3)cc(=O)c2c1,.,.,i,22%,i
Cc1ccc2c(C)c(C(=O)N3CCC(O)(c4ccccc4)CC3)oc2c1C,-5%,10%,i,22µM*,i
CC(C)=NOC(=O)c1ccc(-c2ccccc2)cc1,2%,-8%,.,22µM*,i
SMILES,PTAP TSG101 blk,aSyn rescue,FUS suppressor,TDP43 rescue,Abeta rescue
O/N=C/c1ccc(OCc2ccccc2)c(Br)c1,-1%,-15%,i,13µM*,i
CNc1nc(C)c([N+](=O)[O-])c(Nc2ccc(OC)cc2)n1,0%,11%,i,13µM*,i
COc1cc(OC)c2c(c1)S(=O)(=O)C(c1ccccc1)=C2N,-1%,1%,i,5%,16µM*
Cc1ccccc1NS(=O)(=O)c1cc(C(=O)N2CCCC2)ccc1Cl,.,-1%,.,11%,i
COC(OC)c1ccc(C#N)c(SCc2ccccc2)n1,-5%,-2%,i,14µM*,i
Cc1csc(NC(=O)c2sccc2C)n1,-2%,-36%,i,-30%,i
CN1CCN(CCCNC(=O)Cn2c(-c3cccs3)cc3cc(Cl)ccc32)CC1,.,.,i,-11%,i
CC(C)(C)c1ccc(/C=C(\C#N)C(=O)NC2CC2)cc1,-5%,27%,i,35µM*,i
CCCCCN1CCCCC(NC(=O)c2ccccc2OC)C1=O (centres undefined),.,.,i,.,.
CCNc1ccc(/C=C2\C=Cc3ccccc32)cc1,.,10%,.,.,.
COc1ccc(C(=O)Nc2ccc(N3CCOCC3)c(C(F)(F)F)c2)cc1OC,.,3%,i,20µM*,i
CCOc1ccccc1C(=O)NC(C(=O)OCC(=O)Nc1nnc(-c2ccccc2)o1)C(C)C (centres undefined),-4%,?,?,?,i
O=C(NC1CC(=O)N(c2ccc(F)cc2)C1)c1ccco1 (centres undefined),.,.,i,5%,i
Cc1ccc(C)c2sc(N3CCN(C(=O)c4ccco4)CC3)nc12,.,.,i,11µM*,i
N#Cc1c(N)c(C#N)c(-c2ccc3c(c2)OCO3)c2c1CCCC2,-1%,0%,.,5%,i
CCc1ccc(C2c3c(oc4ccc(F)cc4c3=O)C(=O)N2CCc2ccc(OC)cc2)cc1 (centres undefined),.,.,i,19%,i
CN(C)S(=O)(=O)Oc1ccc(C(=O)Nc2cccc(Cl)c2)cc1,-1%,-4%,i,-11%,i
CCN(CC)c1ccc(/C=C(/C#N)c2nc3ccccc3[nH]2)c(OC(C)C)c1,?,-25%,?,13µM*,i
CC(C)(C)c1ccc(Oc2ccc(N)cn2)cc1,0%,28%,i,20µM*,?
CN(CC(=O)Nc1ccccc1Br)C(=O)c1cc2c(s1)CCCCC2,-2%,2%,i,18µM*,i
Cc1c(Cl)cccc1Nc1nc(N)nc(CSc2ncccn2)n1,-1%,3%,i,28%,i
CCOC(=O)c1cc(S(=O)(=O)N2CCN(c3cccc(C)c3C)CC2)[nH]n1,.,.,?,35µM*,?
CC(C)CCNC(=S)Nc1ccc(Br)cc1,-1%,-33%,.,?,i
COc1ccc(OC)c(NC2c3ncccc3C(=O)N2Cc2ccco2)c1 (centres undefined),-6%,2%,35µM*,-8%,i
